Assay results reported in PubChem BioAssay.

Assay: budding yeast growth changes without added modifier – OD600, strain BY4716, 24 h, basal condition, primary screen (AID 1173)
Settings: S. cerevisiae BY4716 growth, OD600, 24 h; higher = more signal, called active from +8 up or from −8 down

z-score, inactive:
COC(=O)[C@H](C)NC(=O)CCC1CC(OC(=O)NCc2cccc3ccccc23)CC2(CCCC(COC(=O)NCCc3ccccc3OC)O2)O1 (stereo not given in full) 0.526, CO[C@@H](C(C)C)[C@@H](C)C1OC(=O)CC1O (stereo not given in full) -0.139, COc1ccc(COC(=O)NN=C2C[C@@H](O)[C@@H](O)[C@@H]3[C@@H]4C(=O)N(C[C@@H]5CCCO5)C(=O)[C@@H]4CC[C@H]23)cc1 1.29, COC(=O)[C@H](C)NC(=O)CCC1CC(OC(=O)NCCc2ccc(F)cc2)CC2(CCCC(COC(=O)NCCc3ccccc3OC)O2)O1 (stereo not given in full) 0.292, CON=C(C)CCN1CCCCc2nc(C)c(C)cc21 -0.571, CC(C)C(=O)N[C@H]1CCCN1C(=O)C=Cc1ccccc1 0.881, C#CCCCON=C1C[C@@H](O)[C@@H](O)[C@@H]2[C@@H]3C(=O)N(C[C@@H]4CCCO4)C(=O)[C@@H]3CC[C@@H]12 0.43, COc1ccc(COC(=O)NN=C2C[C@@H](O)[C@@H](O)[C@@H]3[C@@H]4C(=O)N(C5CCCCC5)C(=O)[C@@H]4CC[C@@H]23)cc1 -1.29, CCOC(=O)[C@H](CC(C)C)NC(=O)CCC1CC(OC(=O)NCc2ccc3c(c2)OCO3)CC2(CCCC(COC(=O)NCCc3ccc(Cl)cc3)O2)O1 (stereo not given in full) -0.723, CC(CCC(=O)OC[C@H]1O[C@H](C#Cc2ccccc2)C=C[C@@H]1Oc1ccc(C)cc1)=NO[C@@H](C)c1cc(-c2c(C)cc(C)cc2C)no1 0.0942
